Records with an inconclusive call do not appear. A number with no mark means an inactive call. Activity calls are given as the source filed them. The call rests on the fitted dose curve; in most records, active means well fitted inhibition curve with a large enough effect; inconclusive means small, poorly fitted or top-dose-only effect; inactive means flat fitted curve, though single readings scatter.
test system: astro; assay: Drug repurposing screens with cells derived from glioblastoma tumor samples (AID 1345199); settings: viability, ATP luminescence, 48 h; series mostly up to 45.9 µM; activity, negative = cell killing: at the top concentration; further: nearly all actives have a fitted effect of over 40% in size
Description: CD133+ cells were isolated from GBM patient biopsies and cultured as neurospheres. Neurospheres from four patients were used to screen the NCATS pharmaceutical collection (NPC) library of approved drugs and bioactive compounds. […] The neurospheres were incubated with drugs for 48 hours in 1536-well format, then assayed with an ATP content cell viability assay. […] These hits were cherry picked to confirm activity in the four original GBM lines screened plus three other slower growing GMB lines (unable to yield enough cells for a full primary screen). Variable activities of the confirmed primary hits in the different GBM patient lines were observed. The patient line 206 responded to the greatest number of compounds and line 923 responded to the least amount of active compounds.
On the % scale 0 is the no-effect control and ±100 the full control effect; potency means the concentration at half of the fitted maximal effect.

Row | Structure (SMILES) | activity, negative = cell killing | Potency
1 | N[C@H](CO)C(=O)O | -4.99% | –
2 | CCOC(=O)c1cccc(N)c1 | -8.78% | –
3 | COc1ccc(CN2CCN(C(c3ccc(F)cc3)c3ccc(F)cc3)CC2)c(OC)c1OC | – | 35.5 µM (active)
4 | Cc1cc(=O)n(-c2ccccc2)n1C | 5.14% | –
5 | CC(=O)OCC(=O)[C@@]1(OC(C)=O)[C@@H](C)C[C@H]2[C@@H]3C[C@H](F)C4=CC(=O)C=C[C@]4(C)[C@@]3(F)[C@@H](O)C[C@@]21C | -11.8% | –
6 | CN(C)C(=S)SC(=S)N(C)C | 3.11% | –
7 | Nc1ccc(C(=O)O)cc1 | -10.3% | –
8 | CCN1CCC[C@H]1CNC(=O)c1c(OC)ccc(Br)c1OC | -12.1% | –
9 | O=c1[nH]c(=O)n([C@H]2C[C@H](O)[C@@H](CO)O2)cc1C(F)(F)F | -9.24% | –
10 | O=C(COc1ccc(Cl)cc1)N1CCN(Cc2ccc3c(c2)OCO3)CC1 | -19.6% | –
11 | CC(=O)[C@H]1CC[C@H]2[C@@H]3C[C@H](C)C4=CC(=O)CC[C@]4(C)[C@H]3[C@@H](O)C[C@]12C | -9.61% [at 21.2 µM] | –
12 | OC(CCN1CCCCC1)(c1ccccc1)c1ccccc1 | -8.94% | –
13 | NC[C@H]1O[C@H](O[C@H]2[C@H](O[C@@H]3O[C@H](CO)[C@@H](O)[C@H]3O)C(O)[C@H](N)C[C@@H]2N)[C@H](N)[C@@H](O)[C@@H]1O (stereo not given in full) | -5.53% [at 21.2 µM] | –
14 | C#C[C@]1(O)CC[C@H]2[C@@H]3CCc4cc(OC5CCCC5)ccc4[C@H]3CC[C@@]21C | – | 22.4 µM (active)
15 | CN1[C@@H]2CC[C@H]1CC(OC(=O)c1c[nH]c3ccccc13)C2 (stereo not given in full) | 7.69% | –
16 | CN(C(=O)CN(CCO)CC(=O)N(C)C(C)(C)Cc1ccccc1)C(C)(C)Cc1ccccc1 | -18.9% [at 21.2 µM] | –
17 | CCCC(=O)O[C@]1(C(=O)CO)CC[C@H]2[C@@H]3CCC4=CC(=O)CC[C@]4(C)[C@H]3[C@@H](O)C[C@@]21C | -11.4% | –
18 | COc1cc2c(cc1OC)C(C(C(=O)N(CCc1ccc(OC)c(OC)c1OC)CCc1ccc(OC)c(OC)c1OC)c1ccccc1)=NCC2 (stereo not given) | -21.3% | –
19 | CC[N+](CC)(CCNC(=O)C(=O)NCC[N+](CC)(CC)Cc1ccccc1Cl)Cc1ccccc1Cl | -12.8% | –
20 | Cc1onc(-c2c(Cl)cccc2Cl)c1C(=O)N[C@@H]1C(=O)N2[C@@H]1SC(C)(C)[C@@H]2C(=O)O | -23.2% | –

Row | Structure (SMILES) | activity, negative = cell killing | Potency
21 | C[n+]1c2cc(N)ccc2cc2ccc(N)cc21 (tested in a mixture with another compound) | – | 11.2 µM (active)
22 | Cc1c(N(C)CS(=O)(=O)O)c(=O)n(-c2ccccc2)n1C | -16.7% [at 21.2 µM] | –
23 | COc1cc(NS(C)(=O)=O)ccc1Nc1c2ccccc2nc2ccccc12 | – | 11.2 µM (active)
24 | CC1(C)O[C@@H]2C[C@H]3[C@@H]4CCC5=CC(=O)CC[C@]5(C)[C@@]4(F)[C@@H](O)C[C@]3(C)[C@]2(C(=O)CCl)O1 | -2.23% [at 21.2 µM] | –
25 | C[N+]1(CCCCC[N+]2(C)CCCC2)CCCC1 | -9.21% | –
26 | COc1cc(C=C2CCC/C(=C\c3ccc(O)c(OC)c3)C2=O)ccc1O | – | 20 µM (active)
27 | CCCCCCCCCCCCCCCCCC(=O)OCC(O)CO (stereo not given) | -8.12% | –
28 | CC(=O)Oc1ccc(C(=C2CCCCC2)c2ccc(OC(C)=O)cc2)cc1 | -9.53% | –
29 | NCCC(O)(P(=O)(O)O)P(=O)(O)O | -15.3% | –
30 | CCOc1ccc2nc3cc(N)ccc3c(N)c2c1 | -18.8% | –
31 | COC(=O)CCc1ccc(OCC(O)CNC(C)C)cc1 (stereo not given) | -12.5% | –
32 | CCCCCCCCCCOCC(O)CN (stereo not given) | – | 28.2 µM (active)
33 | CC(=O)O[C@]1(C(C)=O)CC[C@H]2[C@@H]3C[C@H](C)C4=CC(=O)CC[C@]4(C)[C@H]3CC[C@@]21C | -28.4% | –
34 | NC(=O)CC[C@@H]1NC(=O)[C@H](Cc2ccccc2)NC(=O)[C@H](Cc2ccc(O)cc2)NC(=O)CCSSC[C@@H](C(=O)N2CCC[C@H]2C(=O)N[C@@H](CCCN=C(N)N)C(=O)NCC(N)=O)NC(=O)[C@H](CC(N)=O)NC1=O | – | inactive
35 | c1ccc(OCc2ccc(CCCN3CCOCC3)cc2)cc1 | -16.3% | –
36 | CCC(C(=O)OCCN(CC)CC)c1ccccc1 (stereo not given) | -12.1% | –
37 | O=C1[C@H]2CCCC[C@H]2C(=O)N1CCCCN1CCN(c2nsc3ccccc23)CC1 | -29.4% | –
38 | Cc1c(C)n(CCN(C)C)c2ccc(C(=O)OCCN(C)C)cc12 | -9.45% | –
39 | CC1(C)O[C@@H]2C[C@H]3[C@@H]4C[C@H](F)C5=CC(=O)C=C[C@]5(C)[C@H]4[C@@H](O)C[C@]3(C)[C@]2(C(=O)CO)O1 | -2% [at 21.2 µM] | –
40 | CCCCS(=O)(=O)N[C@@H](Cc1ccc(OCCCCC2CCNCC2)cc1)C(=O)O | -14.5% | –
